Screening results deposited in PubChem BioAssay by several laboratories.
FGF22 binding: shifts melting point of recombinant human FGF22 | recombinant FGF22 thermal shift, SYPRO orange fluorescence; percent of sucrose octasulfate shift, DMSO zero | activity (Tm shift, normalised), % at 9.99 µM | 340,000 tested, 1.5% active | AID 651658;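 active means mean Tm shift, scaled 0 neutral to 100 positive control, at about 1.3% or above, every replicate too, limit read from the data; inconclusive means no clear call, values can overlap the other calls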
Target sequence (Q9HCT0 whole entry, looked up): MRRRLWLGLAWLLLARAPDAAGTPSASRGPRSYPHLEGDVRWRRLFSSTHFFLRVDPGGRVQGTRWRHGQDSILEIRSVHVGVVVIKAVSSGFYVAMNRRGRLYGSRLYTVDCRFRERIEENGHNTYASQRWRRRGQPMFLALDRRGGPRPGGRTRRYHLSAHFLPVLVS
MLL AF4-AF9 inh: MLL-AF4/AF9 protein interaction inhibition | P42568 | AlphaScreen, biotin-AF4 peptide binding to FLAG-AF9 | inhibition, % at 10 µM | 350,000 tested, 0.47% active | AID 651704;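 active means every replicate reaching a set inhibition limit, whatever the replicate mean, cut at about 25% in these data; inconclusive means mean inhibition reaches that limit but some replicates miss it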;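 further: 0% = plate neutral control median and 100% = total signal loss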
Wnt bcat act: Wnt/beta-catenin pathway activation; Wnt/beta-catenin reporter cell assay, activator, plate reader; activation, % at 9.35 µM; 300,000 tested, 1.2% active; AID 743398; in the data active means activation above about 30%, passing the limit was not always enough; inconclusive means no clear call, values can overlap the other calls;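 further: 0% = neutral control wells and 100% = positive control wells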
SMARCA2 activ: increases SMARCA2 function in MMTV reporter cells. MG213 cells, MMTV-luciferase reporter, dexamethasone, overnight. activation, % at 9.1 µM. 370,000 tested, 1% active; in the data active means activation above about 7.8%;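 further: 0% = vehicle wells and 100% = reference activator wells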
MITF act: activators of MITF-driven TRPM1 promoter activity in SK-MEL-5 cells; 300,000 tested, 0.75% active; activation, % at 12.5 µM; SK-MEL-5 TRPM1-promoter luciferase, 24 h; % of positive control, neutral wells = 0;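 active means mean activation of at least 80% with every replicate also reaching 80%; inconclusive means mean reaches 80% but some replicate falls short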;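 further: 0% = neutral control wells and 100% = parthenolide positive control wells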
esBAF inh: SWI/SNF esBAF complex inhibition | mouse ES cells, Bmi1-luciferase knock-in reporter, 24 h; 100% = twice the neutral-well signal | reporter increase, % at 12.5 µM | 350,000 tested, 2% active | AID 602393; in the data active means activation above about 40%; inconclusive means no clear call, values can overlap the other calls;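 further: 0% = median of the plate's neutral control wells and 100% = double that signal; a rise in the Bmi1 reporter signal indicates esBAF inhibition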
SMARCA2 conf: confirmation of SMARCA2 (BRM) function activators; activation, % at 9.1 µM; MG213 cells, MMTV-luciferase with dexamethasone, luminescence, overnight; MG213 cells expressing E1A, Rb sequestered; DMSO wells 0%, reference activator 100%; AID 652260; 3,500 tested, 30% active; shares compounds with SMARCA2 activ;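 active means activation above its plate's cutoff, the mean activation of tested wells plus 3 SD, cut at about 7.9% in these data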
VP16 Luc act: GAL4-VP16 reporter activation counter-screen; shares compounds with SMARCA2 activ; HEK293 GAL4-VP16 pG5luc reporter, luciferase luminescence; scaled: DMSO wells 0%, SAHA wells 100%; activation, % at 9.1 µM; 3,500 tested, 41% active; AID 686939;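 active means activation above the solvent-only control well mean plus 3 SD, averaged across control plates, cut at about 5.2% in these data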
* hit, by the source's call; ? = inconclusive; . = no result given; ! = a repeat was not active. A selection: hits, their analogues and other compounds. The true share with any hit is near 4.3%.

SMILES	FGF22 binding	MLL AF4-AF9 inh	Wnt bcat act	SMARCA2 activ	MITF act	esBAF inh	SMARCA2 conf	VP16 Luc act
O=C(CC(Sc1ccc(Br)cc1)C(=O)O)c1ccc(F)cc1 (stereo not drawn)	0.0	0.6	0.4	8.6*	-5.8	7.0	-1.1	0.8
COc1ccc(OC)c(NC(=O)C(=S)NC2CCCCC2)c1	0.2	10.9	-2.3	-2.3	-4.9	.	.	.
O=C(C[C@H]1C[C@@H]2c3cc(NC(=O)c4ccc5c(c4)OCO5)ccc3O[C@@H]2[C@H](CO)O1)NCc1cccnc1	-0.1	-0.3	.	.	.	1.2	.	.
O=C(NNC1=C(C(=O)C(F)(F)F)CCC1)c1ccc(Cl)cc1	.	.	16.1	14.1*	-18.4	.	-4.8	-0.2
O=C(NC1CC1)c1ccc2sc([C@H]3C[C@H](O)[C@@H](CO)O3)nc2c1	0.0	-1.7	-0.3	-6.6	.	-5.8	.	.
O=C(O)c1cccc(N/N=C/c2cccs2)c1	0.3	-100.0	-1.7	11.8*	-76.0	.	5.0	14.3*
CN(CCO)c1c2c(nc3cc(-c4cccc(F)c4)nn13)CCCC2	.	.	39.8*	13.4*	.	-14.0	11.2*	18.4*
O=C(N[C@H]1CC[C@@H](CCNS(=O)(=O)Cc2ccccc2)O[C@@H]1CO)c1ccc2c(c1)OCO2	-0.3	5.4	.	.	.	-1.1	.	.
CCN(CC)c1ccc(-n2cc3c(=O)n(C)c(=O)n(C)c3c2)cc1	.	.	.	2.6	17.7	?	.	.
CC(=O)Nc1ccc(NC(=O)c2cc(C)nn2-c2ccccc2)cc1	.	.	.	1.5	-8.7	1.8	.	.
COc1cc(O)c2c(=O)c(-c3ccc(O[C@@H]4O[C@H](CO)[C@@H](O)[C@H](O)[C@H]4O)cc3)coc2c1	-0.2	-3.8	35.5*	8.8*	73.3	24.6	12.7*	9.1*
CCn1c(O)c(N=Nc2ccc(Cl)c(C(=O)O)c2)c2ccccc21	-0.2	5.4	3.2	10.9*	12.5	.	-4.2	1.2
C[C@H](CO)N1C[C@H](C)[C@H](CN(C)C(=O)Nc2ccc3c(c2)OCO3)Oc2ccc(NS(=O)(=O)c3cn(C)cn3)cc2C1=O	-0.1	-5.8	.	.	.	6.6	.	.
CCOC(=O)c1c(NC(=O)COC(=O)CCCOc2ccc(OC)cc2)sc(C(=O)N(C)C)c1C	0.0	0.7	-4.9	8.3*	-2.1	-6.2	-0.8	0.5
O=c1c2sc(-c3ccccc3)cc2nc2n1CCC2	.	.	7.9	9.9*	-13.5	.	2.4	3.7
O=C(NC(=S)Nc1ccccc1)c1ccc(Br)o1	-0.1	-4.2	49.9*	9.3*	53.0	45.0*	12.6*	6.2*
CN(C)C(=O)CCc1ccc2c3c([nH]c2c1)[C@]1(CCC2CCCC2)[C@@H](C(=O)N2CCOCC2)C[C@H](CC(=O)NCCc2ccccn2)C(=O)N1CC3	0.0	0.4	-5.0	8.0*	-8.8	5.4	-4.9	1.4
Nc1nc(-c2ccc(Cl)cc2)cs1	-0.3	4.1	-0.3	9.1*	.	.	7.3	1.4
COc1cc(/C=N/NC(=O)c2cc(-c3c(C)nn(-c4ccccc4)c3C)n[nH]2)ccc1O	1.1	2.8	-3.3	12.1*	-22.6	22.5	15.7*	11.6*
C[C@@H]1CN([C@H](C)CO)C(=O)c2cc(NS(=O)(=O)c3ccccc3)ccc2O[C@@H]1CN(C)S(=O)(=O)c1ccc(F)cc1	.	.	.	.	.	-2.3	.	.
O=C(NCCc1nc(-c2ccc(F)cc2)no1)c1ccc(F)cc1	0.4	-0.4	1.2	-1.4	-0.9	1.3	.	.
O=C1NC(=S)N/C1=C/c1cc2c(cc1[N+](=O)[O-])OCO2	-0.2	-2.5	1.4	11.0*	-8.8	-5.4	1.9	2.6
O=C1NC(=Nc2ccc3ccccc3c2)S/C1=C/c1ccco1	0.2	-0.2	-0.1	10.0*	14.3	14.8	6.0	4.1
CCC(=O)Nc1ccc2c(c1)C(=O)N(C)C[C@H](OC)[C@H](C)CN(Cc1ccccn1)[C@H](C)CO2	0.0	-0.4	.	.	.	-4.0	.	.
COC(=O)C1CCCN(C(=O)C(Cc2ccc3c(c2)OCO3)NC(C)=O)C1 (stereo not drawn)	.	.	.	15.8*	.	.	3.2	-0.7
CCOc1ccc(N=C2SCCCN2C(=O)c2c(CC)noc2C)cc1	0.5	3.0	-0.7	-0.9	-6.4	0.0	.	.
